# Compounds with a hit are over-represented: about 18% of the library has one in this group of screens.
# DT40 TDP1 no CPT = qHTS for Inhibitors of human tyrosyl-DNA phosphodiesterase 1 (TDP1): qHTS in cells in absence of CPT; DT40 Tdp1-/- hTDP1 cells, no CPT, ATP luminescence, 48 h; Potency, µM (top dose mostly 46.2 µM), for the others: top-dose activity change, negative = growth inhibition, usual class: inhibitors; 15% of 420,000 active; AID 686978, 2013; further: potency means the concentration at half of the fitted maximal effect; on the % scale 0 is the no-effect control and ±100 the full control effect; nearly all actives have a fitted effect of over 55% in size
#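 Chicken DT40 Tdp1-/- cells stably complemented with human TDP1 were seeded at 400 cells/well with DMSO in place of 20 nM camptothecin. After compound pinning, cells grew at least 48 hr at 37 °C; viability read by CellTiter-Glo luminescence.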
# TGFb SMAD3 inh = TGF-b pathway inhibition; Potency, µM (series often up to 46.1 µM), without a hit: at the top dose activity, negative = inhibition, most hits filed as inhibitors; HepG2 CAGA-GFP TGF-b/SMAD3 reporter, GFP fluorescence, 18 h; TGF-beta stimulated, 500 pg/mL final; 1.2% of 410,000 active; further: potency means the concentration at half of the fitted maximal effect; on the % scale 0 is the no-effect control and ±100 the full control effect; nearly all actives have a fitted effect of over 65% in size
#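 Using HEPG2 CAGA-GFP reporter cells at 1000 cells/well, we pinned test compounds, stimulated with recombinant TGF-beta (500 pg/mL final) and measured total well GFP after 18 h.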
# DT40 TDP1 CPT = DT40-hTDP1 cell growth loss with CPT; Potency, µM (titrated, usually from 46.2 µM), for the others: top-dose activity change, negative = growth inhibition, usual class: inhibitors; AID 686979; chicken DT40 Tdp1-/-;hTDP1 cells + 20 nM CPT, ATP luminescence, 48 h; 12% of 420,000 active; further: potency means the concentration at half of the fitted maximal effect; on the % scale 0 is the no-effect control and ±100 the full control effect; nearly all actives have a fitted effect of over 55% in size
#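 Chicken DT40 Tdp1-/- cells stably complemented with human TDP1 were seeded at 400 cells/well in medium containing 20 nM camptothecin, exposed to pin-transferred compounds, and grown at 37 °C for at least 48 hr. Viability was read as ATP luminescence.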
# HepG2 tox = counter-screen for TGF-b inhibitors: cytotoxicity in HepG2 cells; HepG2 CAGA-GFP viability, ATP luminescence, 18 h; Potency, µM (doses to about 46.1 µM), without a hit: at the top dose activity change, negative = cytotoxicity, actives largely listed as cytotoxic; 0.76% of 410,000 active; AID 588856; further: potency means the concentration at half of the fitted maximal effect
#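 HepG2 CAGA-GFP cells (1000/well, DMEM with 1% FBS) received compound, then TGF-beta at 500 pg/mL final, and were incubated 18 hours at 37 degrees C. Viability was read by CellTiter-Glo luminescence. Media-only wells were set as complete cell-killing and DMSO as no toxicity.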
# IL1B secr inh = inhibitors of inflammasome signaling (IL-1 beta secretion); 4.7% of 360,000 active; THP-1 LPS/ATP IL-1B secretion, AlphaLISA, 16 h; hits give low values; activity change, % at 57.5 µM; in the data active means activity change below about -50%; inconclusive means mostly about -30% to -49%; further: on the % scale 0 is the no-effect control and ±100 the full control effect
#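 Secreted IL-1B measured by AlphaLISA bead assay after 16 h compound exposure of THP-1 cells; compounds (final up to 57.5 uM) added 1 h before LPS (250 ng/mL) and ATP (1.25 mM) stimulation; lower signal means less secretion.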
# TDP1 inh = blocks human tyrosyl-DNA phosphodiesterase 1. 0.28% of 350,000 active. AID 485290. recombinant TDP1, AlphaScreen DNA substrate cleavage. Q9NUW8. Potency, µM (highest dose often 130 µM), without a hit: at the top dose activity change, negative = inhibition, actives largely listed as inhibitors; further: potency means the concentration at half of the fitted maximal effect; on the % scale 0 is the no-effect control and ±100 the full control effect; nearly all actives have a fitted effect of over 40% in size
# Target sequence (Q9NUW8 whole entry, looked up): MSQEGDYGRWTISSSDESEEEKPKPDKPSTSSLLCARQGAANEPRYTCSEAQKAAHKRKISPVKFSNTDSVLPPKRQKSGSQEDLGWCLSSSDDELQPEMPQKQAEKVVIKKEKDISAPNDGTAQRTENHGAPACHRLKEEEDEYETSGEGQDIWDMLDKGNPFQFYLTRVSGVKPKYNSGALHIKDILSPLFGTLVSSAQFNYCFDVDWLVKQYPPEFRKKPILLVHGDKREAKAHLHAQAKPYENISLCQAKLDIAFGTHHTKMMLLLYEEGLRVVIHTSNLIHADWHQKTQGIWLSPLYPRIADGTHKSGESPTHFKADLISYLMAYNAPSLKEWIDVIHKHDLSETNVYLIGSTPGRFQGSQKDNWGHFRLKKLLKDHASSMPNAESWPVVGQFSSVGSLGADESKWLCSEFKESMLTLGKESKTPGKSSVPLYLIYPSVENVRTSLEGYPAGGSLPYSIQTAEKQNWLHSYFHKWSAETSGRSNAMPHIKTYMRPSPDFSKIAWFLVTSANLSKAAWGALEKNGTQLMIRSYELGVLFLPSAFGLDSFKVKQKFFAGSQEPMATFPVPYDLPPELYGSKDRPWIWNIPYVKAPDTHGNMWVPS
#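 Signal: AlphaScreen proximity between streptavidin donor and anti-FITC acceptor beads on intact substrate. Reaction: Tdp1 1 nM, substrate 15 nM final, 5 min RT after 15 min compound preincubation.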
# * = called active by the depositor; ? = inconclusive; · = no result given; [ ] = dose if it differs, or a comment. Unless noted, the call rests on the fitted dose curve; in most records, active means well fitted curve in the direction sought with a large enough effect; inconclusive means small, poorly fitted or top-dose-only effect, or another doubt; inactive means no such curve, though single readings can be large; an effect the other way counts as inactive or inconclusive.
SMILES,DT40 TDP1 no CPT,TGFb SMAD3 inh,DT40 TDP1 CPT,HepG2 tox,IL1B secr inh,TDP1 inh
Cc1cc(C)n(-c2cc(-c3ccccc3)nc(C)n2)n1,?,40%,16µM*,28%,-6,0%
COc1ccc(-c2cc(C(=O)N(C)Cc3ccc(F)cc3)c3ccccc3n2)cc1OC,?,-1%,23µM*,-42%,-8,·
COc1ccc2c(c1)OC[C@H]1[C@H]2N2C(=O)c3cc(Br)ccc3NC(=O)[C@@]2(C)[C@H]1c1ccccc1,?,0%,-6%,-2%,-13,0%
C[n+]1ccc(/C=C/c2cc[n+](C)c3ccccc23)c2ccccc21,0.079µM*,7.1µM*,0.1µM*,-69%,·,·
CCCCCn1c(CN2CCN(c3cccc(Cl)c3)CC2)nc2c1c(=O)n(C)c(=O)n2C,21µM*,?,16µM*,-37%,-18,4%
COc1cccc(N(C(=O)Cn2nnc(-c3ccc(F)cc3)n2)C(C(=O)NCC2CCCO2)c2ccc(Cl)cc2)c1 (stereo not given),?,-16%,?,-9%,-8,6%
Cc1cc(=O)[nH]c(N/N=C/c2cc(C)n(CC(F)(F)F)c2C)n1,7.3µM*,?,8.2µM*,-13%,10,6%
CCSc1ncc(Cl)c(C(=O)N(Cc2ccc(N(C)C)cc2)C2CCS(=O)(=O)C2)n1 (stereo not given),-21%,2%,?,-55%,4,4%
O=C(c1cn(Cc2ccccc2)nc1-c1ccc(Cl)cc1)N1CCN(c2ccccn2)CC1,?,-24%,?,5%,-11,3%
CCCCN(C)C(=O)C1CCN(Cc2cccc(OCc3ccccc3)c2)CC1,?,?,?,-38%,?,4%
O=C(COc1ccc(Cl)cc1)Nc1nc(-c2cccs2)cs1,?,?,?,-19%,4,0%
COC(=O)C[C@H](NC(=O)Cn1cc(C)c(=O)[nH]c1=O)C(=O)OC,-13%,-5%,0%,-3%,12,·
COc1ccc(CN(C2CCCCC2C)S(=O)(=O)c2ccc(S(=O)(=O)N(C)C)cc2)cc1OC (stereo not given),21µM*,-16%,16µM*,-12%,49,-3%
S=C(NCc1ccccc1)Nc1cccc2ccccc12,18µM*,?,18µM*,-19%,0,7%
CC(C)(C)c1ccc(Oc2nc3ccccn3c(=O)c2/C=C(\C#N)c2nc3ccccc3[nH]2)cc1,-3%,51%,2%,12%,·,1%
Cn1cc(-c2coc3c(C(=O)NCc4ccco4)cccc23)cn1,?,18%,?,-13%,-13,·
Cc1csc(C)[n+]1CC(=O)c1ccccc1,-5%,1%,1%,3%,18,·
CC(SC1=Nc2ccccc2C2CC=NN12)C(=O)NC1(C#N)CCCCC1 (stereo not given),23µM*,-5%,12µM*,-25%,-3,4%
CCCOC1CCCN(C(=O)c2ccc(OC3CCN(Cc4ccccn4)CC3)cc2)C1 (stereo not given),-12%,0%,-17%,-2%,0,1%
CN(CCc1ccccn1)C(=O)CCC1CCCN(C(=O)c2cccc(N(C)C)c2)C1 (stereo not given),-3%,0%,-16%,-2%,26,1%
CCOc1ccc(CNC(=O)c2ccc(Sc3ccc(Cl)cc3)c(NC(C)=O)c2)cc1,18µM*,?,23µM*,-19%,?,8%
CC1CCCC(NC(=O)C2N(CCCN3CCCC3)C(=O)C3C(C(=O)Nc4cccc(Cl)c4)C4C=CC32O4)C1C (stereo not given),?,14%,-2%,-3%,-57*,4%
Cc1[nH][nH]c(=O)c1C(c1ccccc1[N+](=O)[O-])C(C#N)C#N (stereo not given),-28%,-14%,?,-5%,-146*,5%
CCc1ccc(CC2S/C(=C(\C#N)C(C)=O)NC2=O)cc1 (stereo not given),2.3µM*,31%,1.6µM*,-22%,31,6%
O=C(Nc1ccc(F)cc1)C1CCCN1S(=O)(=O)c1cccc2nsnc12 (stereo not given),-3%,-7%,-7%,30%,-9,4%
SMILES,DT40 TDP1 no CPT,TGFb SMAD3 inh,DT40 TDP1 CPT,HepG2 tox,IL1B secr inh,TDP1 inh
CCCc1nnn(S(=O)(=O)c2ccc([N+](=O)[O-])cc2)c1CCC,-23%,17%,-7%,6%,7,·
Cc1cc(C)cc(NC(=O)Nc2c[nH]c(=O)[nH]c2=O)c1,18%,0%,-11%,3%,·,-14%
CC(=O)Nc1ccc(NC(=O)CCn2nnc3ccccc32)cc1,23µM*,16%,?,1%,-10,6%
COc1ccc(OC)c(Nc2c3ccccc3nc3ccccc23)c1,6.5µM*,13µM*,5.2µM*,-27%,-84*,·
COC(=O)[C@@]1(Cc2ccc(F)cc2)[C@@H]2[C@@H](CC(=O)[C@H]2CC(=O)C(=O)N(C)C)CN1C(=O)c1ccccc1,?,-19%,?,6%,-19,1%
COc1cc2oc(=O)c3c4c(cc5ccc(c1CCN(C)C)c2c53)OCO4,?,·,?,·,·,6%
CCCC(O)(c1ccc(OC)cc1)C(CN1CCOCC1)c1ccccc1 (stereo not given),?,0%,?,-2%,-5,-11%
CCOc1ccc(OCCC(=O)OCC(=O)NC(C)c2ccccc2)cc1 (stereo not given),5%,0%,-19%,-3%,6,·
CC(C)(C)c1ccc(-n2ncc3c2CCCC3NC(=O)CN2CCCCC2=O)cc1 (stereo not given),?,-2%,16µM*,-17%,12,2%
CCC(C)[C@H](NC(=O)Nc1ccc(Oc2ccccc2)cc1)C(=O)O (stereo not given in full),-27%,-5%,-8%,7%,33,0%
Cc1ccccc1C(=O)N1CCN(c2ncnc3c2cnn3-c2ccccc2)CC1,23µM*,0%,21µM*,-27%,?,7%
COc1ccc2c(c1)-c1c(ssc1=S)C(C)(C)N2C(=O)CSC1=NCCS1,23µM*,-4%,?,-28%,-21,8%
O=c1c(-c2ccc(Cl)cc2)nc2cnc(Oc3ccccc3)nc2n1C1CC1,-20%,·,21%,·,·,·
